# Screening data from PubChem BioAssay.
# TWEAK Fn14 block: blocks TWEAK-Fn14 interaction in a reporter cell assay; TWEAK-stimulated Fn14 reporter cells, luciferase luminescence, 8 h; inhibition, % at 10 µM; 360,000 tested, 2% active; in the data active = inhibition above about 50%
# CF NFkB block: cystic fibrosis NF-kB activation inhibition; 360,000 tested, 0.86% active; inhibition, % at 5 µM; KKLEB NF-kB-GFP reporter, PAF-induced, GFP fluorescence overnight;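 active = at least 50% inhibition at 5 µM, scaled per plate between neutral and stimulator controls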;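 also: PAF is a Pseudomonas aeruginosa culture filtrate used as stimulus; plate controls were PAF-stimulated DMSO wells for no effect and unstimulated DMSO wells for full effect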
# Peg3 promoter: reduces Peg3 promoter-driven luciferase expression in HeLa | HeLa PEG-Prom luciferase reporter, luminescence, overnight | inhibition, % at 20 µM | 360,000 tested, 1.7% active | AID 588405;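 active = inhibition of at least 50% at 20 µM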
# TROY NFkB inh: TROY signaling inhibition; Q293 LMP1-TROYcd NF-kB luciferase reporter, 4 h; inhibition, % at 10 µM; 360,000 tested, 0.98% active; AID 1347056;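 active = compounds whose plate-normalised and pattern-corrected inhibition of the luciferase reporter signal at the single screening dose is 50% or more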
# KKLEB cytotox: CF airway cell cytotoxicity counter-screen; KKLEB CF airway cells viability, ATPlite luminescence, overnight; stronger effect = lower value; cells stimulated with P. aeruginosa culture filtrate; activity change (cytotoxicity), % at 5 µM; 360,000 tested, 0.36% active; AID 602141;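 active = corrected activity change at or below -50% at 5 µM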
# HIF-2a block: HIF-2a inhibition; inhibition, % at 18.8 µM; 360,000 tested, 0.72% active; AID 624352; 786-0 RCC cells HIF-2a reporter, luciferase luminescence, overnight;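 active = inhibition of the luminescence signal of 40% or more relative to plate controls, in a single-dose primary screen at 18.75 µM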
# The depositor's hits bear a star. Most compounds without a hit are left out; they make up all but 3.9% or so of the library.
SMILES,TWEAK Fn14 block,CF NFkB block,Peg3 promoter,TROY NFkB inh,KKLEB cytotox,HIF-2a block
CC(C)(C)C1CCC(OC(=O)c2ccncc2)CC1 (stereo unspecified),-29.0,3.2,-21.2,-33.4,-2.6,-21.0
Cc1cc(C)c2nc(NC(=O)C3CSC4(C)CCC(=O)N34)sc2c1 (stereo unspecified),46.5,16.5,-36.5,-15.0,-3.7,-38.8
N/C(=N\OC(=O)/C=C/c1ccc(Br)cc1)c1ccccn1,66.2*,13.3,-59.2,52.1*,-1.9,-111.6
Cc1[nH]c2ccccc2c1C(=O)CCl,57.8*,63.6*,93.4*,-0.5,-4.4,19.4
CC(C)NC(=O)Nc1ccc2c(c1)C(=O)N([C@H](C)CO)C[C@H](C)[C@@H](CN(C)S(C)(=O)=O)O2,15.2,-20.8,7.4,-12.2,-4.2,14.4
CCN1C(=O)N(CC)c2cccc3cccc1c23,91.5*,-1.3,30.1,33.1,3.7,11.8
CCOC(=O)C1=C(N)N(c2ccccc2)C2=C(C(=O)CCC2)C1c1cccnc1 (stereo unspecified),52.5*,5.3,19.0,14.3,-2.0,10.5
CC(C)(Oc1ccc(Cl)cc1)C(=O)Nc1c2c(nn1C(C)(C)C)CS(=O)(=O)C2,9.2,14.6,-0.7,26.9,-10.7,14.6
Cc1cccc(C2N=C(N)Nc3nc4ccccc4n32)c1 (stereo unspecified),17.9,1.2,7.5,-7.3,-6.3,20.5
C=CCNC(=S)N/N=C/c1cn(-c2ccccc2)nc1-c1ccc(OC)cc1,-23.1,53.2*,-14.3,-36.7,-52.8*,8.0
CC/C(=N\O)c1c(O)c2c(n(-c3ccccc3)c1=O)CCCC2,4.2,-11.0,-1.5,10.0,6.4,8.6
COc1cc(C2c3cc4c(cc3OC(NNC(N)=O)C2C)OCO4)cc(OC)c1OC (stereo unspecified),6.7,50.6*,-18.6,17.2,-28.6,26.1
COc1cc(CNCCN2CCOCC2)ccc1OCc1ccc(Cl)cc1,5.3,4.6,-27.6,-60.1,-0.7,-3.8
Nc1nc(N)nc(-c2ccc([N+](=O)[O-])o2)n1,-1.6,-1.6,1.5,-4.2,1.8,-19.5
Cc1ccc(NC(=O)C(c2ccccc2)N2CCN(CC(=O)NC3CC3)CC2)cc1 (stereo unspecified),-15.9,-0.2,-16.4,-38.1,8.3,-29.7
CN(C)CCCN1c2ccc3ccccc3c2Sc2cccc(Cl)c21,-8.2,0.2,44.1,6.2,-2.0,-70.2
COc1ccc(NC(C)=O)cc1NC(C)C(=O)Nc1cccc2ccccc12 (stereo unspecified),36.8,-14.9,-245.2,57.1*,4.2,-119.0
CN=c1scc(-c2cccs2)n1/N=C/c1ccc(O)c(O)c1O,86.8*,20.0,-136.5,89.0*,-32.5,-90.6
CSc1ccc(C(=O)N2CCc3ccc(NC(=O)c4ccccn4)cc3C2)cc1,-21.6,13.3,-131.3,-4.4,2.0,-138.4
O=C(CN1CCN(S(=O)(=O)c2ccc(Br)s2)CC1)NC1CCCCC1,-19.2,-5.3,12.6,-1.5,3.7,-12.8
Cc1ccc(C(=O)Nc2cnc3ccccn3c2=O)cc1,27.3,-9.9,-209.1,-30.5,0.0,-185.2
CC(C)Oc1ccc(CSC(=N)N)cc1,65.0*,-6.3,3.0,-2.4,-0.8,-3.7
Cc1cccc(-c2cc3c(N=O)c4ccccc4c-3n[nH]2)c1,53.0*,-25.4,-114.1,38.1,4.1,-157.0
NC(=S)NN=Cc1nccc2ccccc12,76.5*,86.7*,-57.6,30.6,-74.4*,-155.4
Nc1ncnc(Nc2ccc(F)cc2)n1,-1.4,2.6,-30.6,-11.8,-13.3,-14.4
SMILES,TWEAK Fn14 block,CF NFkB block,Peg3 promoter,TROY NFkB inh,KKLEB cytotox,HIF-2a block
Cc1ccc(S(=O)(=O)N2CCC(C(=O)N/N=C/c3ccccc3[N+](=O)[O-])CC2)cc1,18.9,-20.7,35.3,-14.2,2.7,9.2
CCCN1C(=O)/C(=C/c2nc3ccccc3c(=O)[nH]2)c2cc(C)ccc21,4.3,0.9,9.5,-12.2,12.3,-7.5
Cn1c(CO)cnc1S(=O)(=O)Cc1ccc([N+](=O)[O-])cc1,-12.1,6.9,3.4,9.4,-6.3,10.4
Cc1cccc2sc(N(CCCN(C)C)C(=O)c3ccc(S(=O)(=O)N4CCc5ccccc5C4)cc3)nc12,-119.8,33.0,30.2,-48.0,-25.0,14.0
COc1ccc2nc(N=Nc3ccc(N(C)C)cc3)sc2c1,41.4,6.8,24.8,47.2,-74.2*,-138.0
Oc1ccccc1C1SC(c2ccccc2O)SC(c2ccccc2O)S1 (stereo unspecified),51.4*,91.1*,105.3*,80.7*,-87.6*,32.8
COc1ccc(NC(=O)O/N=C/c2c(C)nn(C(C)(C)C)c2C)cc1,-9.7,-16.5,-187.4,64.9*,-1.3,-148.2
O=C(O)CCC(=O)NNC(=O)COc1ccc(Cl)cc1Cl,-18.9,-16.7,3.0,-6.7,8.1,14.7
Fc1cccc(Cc2c(-c3cccc(Br)c3)nc3ccc(Br)cn23)c1,13.1,12.5,-123.5,6.9,-11.0,-213.9
Cc1cc2ncc(-c3cccs3)nc2cc1C,71.3*,-17.6,-31.2,12.4,-34.3,-29.8
CN(C)c1ccc(Sc2ccc3nc(N)nc(N)c3c2)cc1,31.5,23.8,105.4*,32.1,-31.4,-4.3
Cc1ccccc1/C(=N\S(=O)(=O)c1ccc(Br)cc1)Nc1ccccc1,8.0,-9.2,13.8,3.8,4.6,17.1
COc1ccc(C(=O)NCCn2cc(SCC(=O)NCC3CCCO3)c3ccccc32)cc1 (stereo unspecified),84.5*,6.1,-45.9,59.2*,5.3,-28.6
Cc1nnnn1/C(=C\c1ccccc1)C(=O)OCC(=O)NC1CCCCC1,57.0*,4.7,75.8*,23.9,-19.4,12.8
COc1ccc(C(=O)/C=C/c2cc(OC)c(O)c(OC)c2)c(F)c1,56.5*,10.8,45.1,6.0,-4.8,35.3
Cc1cc(C)c2[nH]c(=O)c(CN(Cc3cccs3)C(=S)NCc3ccco3)cc2c1,63.9*,0.1,41.4,39.1,0.7,24.0
O=C(O)c1ccccc1NC(=S)NC(=O)c1sc2ccccc2c1Cl,4.5,27.6,-87.2,-11.7,-0.8,-71.8
